# Reference: PubChem BioAssay (NCATS)
# Records with an inconclusive call do not appear. Active and inactive are the calls of the source. Calls follow the shape of the dose curve; as a rule, active = well fitted activation curve with a large enough effect; inconclusive = small, poorly fitted or top-dose-only effect; inactive = flat fitted curve, though single readings scatter.
# Test: Primary redox qHTS assay for identification of artifact compounds. (AID 1845223)
# Details: Amplex Red/HRP redox cycling with DTT, fluorescence; series mostly up to 53.8 µM; redox activity (% of DA3003): at the top concentration
# From the text: PI: Alexander Tropsha Ph.D.
# UNC Eshelman School of Pharmacy
# University of North Carolina, Chapel Hill, North Carolina
# Hits from high-throughput screening (HTS) of chemical libraries are often false positives due to their interference with the assay detection technology. In response to this problem, we generated the largest publicly available library of chemical liabilities and developed a free webtool to predict HTS artifacts, both of which are described herein. More specifically, we generated, curated, and integrated HTS datasets for thiol reactivity, redox activity, and luciferase (firefly and nano) activity. Using these curated datasets, we developed and validated several Quantitative Structure-Interference Relationship (QSIR) models to predict nuisance behavior. […] These models were employed for virtual profiling of the National Center for Advancing Translational Science's (NCATS) in-house library, and 256 compounds for each assay were selected for the experimental validation of nuisance behavior. The BA for these external predictions ranged from 58 to 78% for compounds within the applicability domains of the models. […] The models developed in this study, along with aggregation models previously developed by our group (SCAM Detective) were implemented in "Liability Predictor," an online tool which may be used as part of chemical library design or for triaging HTS hits. Both the models and the curated datasets are publicly available at https://liability.mml.unc.edu/.
# SEQUENCE No. (e.g., 1, 2, 3, etc.); […] (e.g., Cells, Incubation, Reagent, etc.); VALUE; DESCRIPTION.
# 1; Reagent; 3 uL; Amplex Red and HRP mixture.
# 2; Compounds and control; 16 nL; Kalypsis pin tool (Wako USA) equipped with a 1536-well pin head. […]
# 6; Detection; Fluorescence, ViewLux microplate reader, 525 nm excitation, 598 nm emission.
# NOTES (numbers refer to Sequence numbers above)
# 1. 3 uL of a mixture containing Amplex Red (25 uM final concentration) and horseradish peroxidase (HRP; 250 mU/mL final concentration) in assay buffer (HBSS) was dispensed into all wells of a 1536-well assay plate (solid-bottom black plate; Greiner Bio One, Monroe, NC).
# 2. A Wako Pin-tool (Wako Automation, Richmond, VA) was used to transfer 16 nL of compounds (consisting of 7-plates in qHTS format, final concentration range 18.3 nM to 114 uM) or control DA3003 (final concentration range 1.22 nM to 40 uM).
# 3. 15 min. incubation at room temperature protected from light.
# 4. 1 uL of DTT (prepared fresh; final concentration 250 uM) was dispensed for a final assay volume of 4 uL.
# 5. Plates were centrifuged (121xg, 15 seconds) and incubated for 30 minutes at room temperature protected from light.
# 6. Samples were read for fluorescence (Ex/Em = 525(20)/598(25) nm) on a ViewLux CCD imager (PerkinElmer). Data were normalized to DMSO (0% activity) and DA3003 (10 uM final concentration; 100% activity) and the resulting percent inhibition data were fitted to a 4-parameter Hill equation using NCATS in-house software.
row,SMILES,redox activity (% of DA3003)
1,CC(C)(C)NC(=O)[C@@H]1CN(Cc2cccnc2)CCN1C[C@@H](O)C[C@@H](Cc1ccccc1)C(=O)N[C@H]1c2ccccc2C[C@H]1O,19% (inactive)
2,CC(CCc1ccccc1)NCC(O)c1ccc(O)c(C(N)=O)c1 (centres undefined),-5.24% (inactive)
3,COC(=O)C1=C(C)NC(C)=C(C(=O)O[C@@H]2CCCN(Cc3ccccc3)C2)[C@@H]1c1cccc([N+](=O)[O-])c1,2.63% (inactive)
4,OC[C@H]1O[C@H](O[C@]2(CCl)O[C@H](CCl)[C@@H](O)[C@@H]2O)[C@H](O)[C@@H](O)[C@H]1Cl,-7.14% (inactive)
5,CC(=O)O[C@]1(C(C)=O)CC[C@H]2[C@@H]3C[C@H](C)C4=CC(=O)CC[C@]4(C)[C@H]3CC[C@@]21C,10.1% (inactive)
6,Nc1ccn([C@@H]2O[C@H](CO)[C@@H](O)C2(F)F)c(=O)n1,-5.31% (inactive)
7,CN(C)CCCOc1nn(Cc2ccccc2)c2ccccc12,2.41% (inactive)
8,CC(C)(C)CC(C)(C)c1ccc(OCCOCC[N+](C)(C)Cc2ccccc2)cc1,7.76% (inactive)
9,CN1C(CCl)Nc2cc(Cl)c(S(N)(=O)=O)cc2S1(=O)=O (centres undefined),-5.94% (inactive)
10,Cc1ccccc1C(=O)Nc1ccc(C(=O)N2CCCC(N(C)C)c3ccccc32)cc1 (centres undefined),12.9% (inactive)
11,COC(=O)CCc1ccc(OCC(O)CNC(C)C)cc1 (centres undefined),-0.721% (inactive)
12,CN1CCN(C(c2ccccc2)c2ccccc2)CC1,-5.57% (inactive)
13,O=C(OCCOCCO)c1ccccc1Nc1cccc(C(F)(F)F)c1,-0.81% (inactive)
14,NC(=NCCCCCCN=C(N)/N=C(\N)Nc1ccc(Cl)cc1)/N=C(\N)Nc1ccc(Cl)cc1,4.72% (inactive)
15,Cc1cc2c(cc1CC(=O)c1sccc1S(=O)(=O)Nc1onc(C)c1Cl)OCO2,16.8% (inactive)
16,O=c1[nH]c(=O)n([C@H]2CCCO2)cc1F,-6.55% (inactive)
17,CC(=O)OCC(=O)[C@@]1(O)CC[C@H]2[C@@H]3CCC4=CC(=O)C=C[C@]4(C)[C@H]3[C@@H](O)C[C@@]21C,6.96% (inactive)
18,COc1ccc(CN2CCN(C(c3ccc(F)cc3)c3ccc(F)cc3)CC2)c(OC)c1OC,16.7% (inactive)
19,C#C[C@]1(OC(C)=O)CC[C@H]2[C@@H]3CCC4=C[C@@H](OC(C)=O)CC[C@@H]4[C@H]3CC[C@@]21C,12.5% (inactive)
20,Cc1ccc(Nc2c(F)cccc2Cl)c(CC(=O)O)c1,-3.78% (inactive)
21,CCCCS(=O)(=O)N[C@@H](Cc1ccc(OCCCCC2CCNCC2)cc1)C(=O)O,-1.2% (inactive)
22,Cc1ccc(C(=O)C(C)CN2CCCCC2)cc1 (centres undefined),-7.17% (inactive)
23,CN1[C@@H]2CC[C@H]1CC(OC(=O)c1c[nH]c3ccccc13)C2 (some centres undefined),-6.96% (inactive)
24,Cc1nc2n(c(=O)c1CCN1CCC(c3noc4cc(F)ccc34)CC1)CCC[C@H]2O,-3.43% (inactive)
